Sampled rows, rich in hits. Any-hit rate of the full collection: about 1.5%.
F-actin modifier: modifiers of cytoskeleton assembly; HUVEC TNFa F-actin phalloidin imaging, high content; inhibition, % at 2 µM; 91,000 compounds, 0.18% hits;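 active = inhibition above the batch mean plus 3 SD and confirmed as a hit by visual image inspection, cut at about 30% in these data, passing the limit was not always enough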
Measles CPE: protection of cells from measles virus. protection (pct of control), % at 4 µM. Measles virus-infected cells, CPE protection, absorbance. 140,000 compounds, 1.5% hits. AID 841; in the data active = protection mostly above about 24%, no sharp cut-off; inactive = mostly below about 26%
Starred values were filed as active, the others as inactive; . = not tested or not shown.

SMILES | F-actin modifier | Measles CPE
CC12c3ccccc3C(c3ccccc31)C1C(=O)N(Cc3cccnc3)C(=O)[C@H]12 (stereo partly specified) | . | 4
O=C(COC(=O)c1cc(-c2cccs2)nc2ccccc12)NCc1ccco1 | 2 | 9
COc1ccc(Cl)cc1NC(=O)C(C)Sc1n[nH]c(N)n1 (stereo unspecified) | -1 | 14
CCOc1cc(C)c(-c2onc(C(F)(F)F)c2-c2csc(C)n2)c(O)c1 | 5 | 45*
COc1ccc(NC(=O)C(c2ccccc2)N(C)C(=O)c2ccc(=O)[nH]c2)cc1 (stereo unspecified) | . | 31*
O=C(CCCSc1nnnn1-c1cccc2ccccc12)c1ccc(F)cc1 | 11 | 12
CCOC(=O)CSc1nc2ccc(NC(=O)CSc3nnnn3Cc3ccccc3)cc2s1 | 2 | 9
CC12CCC(C(=O)Nc3cc(Cl)ccc3Cl)(C(Br)C1=O)C2(C)C (stereo unspecified) | . | 10
C=CCn1c(SCC(=O)NCc2ccc3c(c2)OCO3)nc2scc(-c3ccccc3)c2c1=O | -1 | 9
CCOc1ccc(S(=O)(=O)NCCC(=O)OC(C)C(=O)N2CCc3ccccc32)cc1 (stereo unspecified) | 34 | 54*
Cn1c(SCC(=O)N2CCOCC2)nc2sc3c(c2c1=O)CCCC3 | -6 | 38*
O=C1[C@@H]2[C@@H]3C[C@@H]([C@H]4ON=C(c5ccc(OCc6ccccc6)cc5)[C@@H]34)[C@@H]2C(=O)N1c1ccc2c(c1)OCO2 | . | 6
O=C(Nc1cccc(O)c1)C(=O)Nc1ccccn1 | . | 8
CCCSc1nc2c(cnn2-c2ccc(C)c(C)c2)c(=O)[nH]1 | 17 | 9
C/C(CCN1CCc2nc(-c3ccccc3)c(-c3ccccc3)cc2C1)=N\O[C@@H](C)c1cc(-c2c(C)cc(C)cc2C)no1 | . | 5
O=C(COC(=O)c1cccc(NS(=O)(=O)c2ccc(F)c(F)c2)c1)NC(=O)NC1CCCC1 | . | 10
CCCNC(=O)Cn1cnc2sc(C(=O)N3CCN(c4ccc(F)cc4)CC3)c(C)c2c1=O | -5 | 9
COc1ccc(CCNC(=O)COC(=O)c2ccco2)cc1OC | 17 | 39*
Cc1cccc(NC(=O)Cn2c(/C=C/c3ccccc3)nc3ccccc32)c1 | . | 3
CC1=C(C(=O)OCc2ccccc2)C(c2ccc(Cl)cc2)NC(=O)N1CCCCCC(=O)O (stereo unspecified) | . | 3
Cc1cc(=O)[nH]c(SCC(=O)N2CCCc3ccccc32)n1 | . | 16
O=C(CSc1ccc(C(F)(F)F)cc1[N+](=O)[O-])Nc1ccccc1 | 11 | 14
O=C(c1ccc(CN2CCOCC2)cc1)N1CCN(c2cccc(Cl)c2)CC1 | 19 | 2
Cc1ccc(S(=O)(=O)CC(=O)c2ccccc2)cc1 | -20 | 9
FC(F)(F)c1n[nH]c(=S)n1/N=C/c1ccco1 | . | 10
SMILES | F-actin modifier | Measles CPE
COc1ccc(Cl)cc1NC(=O)Cn1cccc1 | -5 | 34*
CC(C)C(=O)NC(=S)Nc1ccccc1C(F)(F)F | 4 | 6
CC(=O)C1=C(O)C(=O)N(CCc2c[nH]c3ccccc23)C1c1cccc(O)c1 (stereo unspecified) | 19 | 25*
O=C(CSc1nnnn1C1CCCCC1)NCc1cccc(C(=O)O)c1 | 20 | 19
Cc1ccccc1OCc1nc2ccc(S(=O)(=O)N3CCOCC3)cc2[nH]1 | . | 17
CNc1ccc(/C=C/C(=O)c2cccc3ccccc23)cc1[N+](=O)[O-] | . | 5
Cc1nn(C)c(C)c1NC(=O)CSc1nc(C2CC2)nc2c1cnn2-c1ccccc1 | -9 | 62*
Cc1c(C(=O)O)c2cc(O)ccc2n1-c1ccccc1 | 10 | 16
CCOc1ccc(N/C(SC)=C(/C#N)C(N)=O)cc1 | -27 | 6
CC(C)(C)NC(=O)CSc1nc2ccc(NC(=O)CSc3nnnn3Cc3ccccc3)cc2s1 | -12 | 44*
N#Cc1c(N)nc2c(c1-c1cccnc1)CCCCC2 | . | 3
O=C(Nc1cnc2ccccc2c1)c1cccc(-n2cnnn2)c1 | -15 | 13
CCOC(=O)c1ccccc1NC(=O)CSc1nnc(COc2ccccc2)n1CC | -15 | 53*
Clc1ccccc1CSc1nncn1NC/C=C/c1ccccc1 | . | 17
O=[N+]([O-])c1cc(-c2nc3nc4ccccc4nc3n2CCc2ccccc2)cc([N+](=O)[O-])c1 | . | 4
O=C(C1CCCO1)N1CCN(C(=S)Nc2ccccc2F)CC1 (stereo unspecified) | . | 6
CCC(C)(C)NC(=O)/C=C/c1cccs1 | . | 8
COC(=O)CCC(=O)NNC(=O)c1cccc(Br)c1 | . | 7
Cc1ccc(CNC(=O)/C=C/c2ccc(S(=O)(=O)N3CCOCC3)cc2)cc1 | . | 3
Cc1ccc(NC(=O)Cn2cccc2)cc1Cl | 5 | 2
CN(CC(=O)Nc1ccccc1Br)Cc1nc2ccccc2c(=O)[nH]1 | -14 | 8
Cc1cc(C)nc(SCC(=O)Nc2ccc(Br)cn2)n1 | -41 | 18*
O=C(CSc1nc2ccccc2c(=O)n1Cc1ccco1)N1CCCCCC1 | -16 | 45*
CN(C)CCCNCCCNC(=O)c1ccncc1 | 1 | 1
Cc1ccc(C)c(OCC(=O)NCC(C)C)c1C | . | 8
SMILES | F-actin modifier | Measles CPE
CCN(CC)C(=S)Nc1ccc(Cl)c(Cl)c1 | . | 9
O=c1c2c3c(sc2nc2n1CCCCC2)CCCCC3 | 12 | 14
CC(=O)NC(=S)Nc1cccc(S(=O)(=O)NC2=NCCC2)c1 | . | 5
O=C(O)c1cccc2c1C(=O)N(Cc1ccncc1)C2 | -26 | 72*
CCOCCCNC(=S)NCCNc1nc2ccc(C)cc2cc1C#N | . | 55*
CCN(CC)S(=O)(=O)c1ccc(N2CCOCC2)c(NC(=O)c2cnccn2)c1 | . | 6
COc1ccc(NC(=O)C(NC(=O)c2ccc(=O)[nH]c2)c2ccc(OC)cc2)cc1 (stereo unspecified) | . | 12
CCC(CC)NC(=O)COC(=O)c1ccc(NS(=O)(=O)c2ccc3c(c2)OCCO3)cc1 | 6 | 7
Cc1nnc(SCC(=O)Nc2ccc3c(c2)OCCO3)n1N | -11 | 1
Cc1cc(C)c(-n2nnnc2SC(C)C)c(C)c1 | . | 4
CC1CCC/C(=N\NC(=O)c2ccncc2)C1 (stereo unspecified) | . | 5
COC(=O)c1ccccc1NC(=O)CSc1nnc(CNS(=O)(=O)c2ccc(C)cc2)n1C | -36 | 14
CCN1CC2([N+](=O)[O-])C=CC(=O)C([N+](=O)[O-])(C1)C2CC(=O)c1ccccc1 (stereo unspecified) | -17 | 27*
Cc1oc(-c2ccccc2Cl)nc1CSCC(=O)NC1CCCC1 | -14 | 9
C[n+]1ccn(CC(=O)c2ccc(Cl)cc2)c1 | . | 39*
COc1ccc(/C=C/C(=O)O)cc1OC | . | 4
COc1ccc(C2C3=C(CC(C)(C)CC3=O)OC(N)=C2[N+](=O)[O-])cc1 (stereo unspecified) | . | 7
Nc1ccc(-c2nc3c(Cl)cc(N)cc3[nH]2)cc1 | 41 | 2
N#Cc1c2c(c[nH]c1=O)CCN2Cc1ccccc1 | -41 | 44*
COc1ccc(-n2c(C)cc(/C=C3\C(=O)NN(c4ccccc4)C3=O)c2C)cc1 | . | 99*
CCc1cccc(C)c1NC(=O)CO/N=C(\C)c1cc2ccccc2o1 | . | 8
COc1cccc(-n2nc(C(C)=O)c(C#N)c2-c2ccco2)c1 | . | 2
CCOC(=O)N1CCN(C(=O)c2ccc3c(c2)sc2nc(-c4ccc(OC)cc4)cn23)CC1 | -14 | 63*
COc1cc(OC)c(C2SCCS2)c(OC)c1 | . | 33*
COc1cc(/C=C/C(=O)N2CCOCC2)ccc1OCc1ccccc1 | . | 94*

Source: PubChem
